Results with a measured potency or affinity are listed apart. Activity calls are given as the source filed them. How the calls were made is not given here.
Assay: HIV-1 Env-mediated cell fusion inhibitors, dose response, CCR5-tropic Env (AID 2279)
Conditions: CCR5-tropic HIV-1 Env, reporter read-out; series mostly up to 50 µM

outcome, inactive:
CCc1ccc(/C=C2\SC(=S)N(CCCC(=O)Nc3ccccc3C(=O)O)C2=O)cc1
O=C(O)CN1C(=O)/C(=C\c2cccc(OCc3ccc(Cl)cc3Cl)c2)SC1=S
O=C(O)COc1ccc(Br)cc1C(c1c(C(=O)O)[nH]c2ccccc12)c1c(C(=O)O)[nH]c2ccccc12
COc1ccc(-c2nn(-c3ccccc3)cc2/C=C\C(=O)Nc2ccc(C(=O)O)cc2)cc1
CC1=C(C(=O)Nc2ccccc2)C(c2ccc(Cl)cc2)n2c(s/c(=C/c3cccc(OCC(=O)O)c3)c2=O)=N1 (stereo unspecified)
O=C1NN(c2ccc(Cl)c(Cl)c2)C(=O)/C1=C/c1cccc(OC(=O)c2cccs2)c1
CCc1nnc(NS(=O)(=O)c2ccc(NC(=S)NC(=O)/C=C/c3cccs3)cc2)s1
N#Cc1c(-c2ccccc2)nc(SCc2cccc(Cl)c2)[nH]c1=O
O=C(O)CN1C(=O)/C(=C\c2cc(Br)ccc2OCc2ccccc2Cl)SC1=S
N#Cc1c(-c2ccccc2)nc(SCc2ccc(Cl)cc2)[nH]c1=O
Cc1cc(N2C(=O)C(O)=C(C(=O)c3ccc(C)o3)C2c2cccc(Oc3ccccc3)c2)no1 (stereo unspecified)
Oc1c(Br)cc(Br)c(/C=N/n2c(-c3ccccc3)n[nH]c2=S)c1Br
CC(C)S(=O)(=O)C1=NSC2=NC(=O)/C(=C\c3ccc(-c4ccccc4)o3)C(=N)N21
CCOc1cc(Br)cc(C(c2c(C(=O)O)[nH]c3ccccc23)c2c(C(=O)O)[nH]c3ccccc23)c1O
CCOc1cc(/C=C2/C(=N)N3C(=NC2=O)SN=C3S(=O)(=O)C(C)C)ccc1OC(=O)c1ccco1
O=C(CCN1C(=O)/C(=C/c2ccccc2Cl)SC1=S)Nc1ccccc1C(=O)O
CCCCCC(=O)Cc1cc(O)cc2c1C(=O)Oc1cc(O)c(C(=O)O)c(CCCCC)c1O2
N#Cc1c(-c2ccccc2)nc(SCc2cccc(C(F)(F)F)c2)[nH]c1=O
O=C(O)COc1ccc(/C=N/NC(=O)c2ccc(-c3csc(Nc4ccc(Cl)cc4)n3)cc2)cc1
COc1ccc(C(=O)COC(=O)c2ccccc2NS(=O)(=O)c2ccc(O)c([N+](=O)[O-])c2)cc1
COc1ccc(C(=O)Nc2ccc(/C(C)=N/NC(=O)c3ccncc3)cc2)cc1

— PubChem BioAssay AID2279 (Southern Research Specialized Biocontainment Screening …, 2010)
